Assay outcomes (PubChem BioAssay)
Compounds with a hit are over-represented: about 4.7% of the library has one in this group of screens.
tim10-1 inh: inhibits growth of tim10-1 mutant yeast; inhibition, % at 20 µM; AID 463190; 330,000 tested, 2.2% active; S. cerevisiae tim10-1 ts strain growth, BacTiter-Glo, 24 h;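 active = inhibition of at least 40%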;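 also: mutant grown at 25 °C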
PfHsp90 set2: reduces growth (ATP signal) of yeast expressing P. falciparum Hsp90. 310,000 tested, 0.32% active. S. cerevisiae expressing PfHsp90, BacTiter-Glo ATP, 48 h; yeast lacking PDR1 and PDR3 efflux regulators. inhibition, % at 9.4 µM;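 active = every replicate shows inhibition above about 80%, whatever the replicate mean, limit read from the data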
SKKanGAS inh: SKKanGAS growth inhibition; S. pyogenes SKKanGAS, kanamycin growth, BacTiter-Glo, 6 h; inhibition, % at 7.5 µM; 300,000 tested, 1.3% active; AID 1662;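 active = mean replicate score, as percent of positive control median, at least 50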;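 also: strain carries kanamycin resistance gene driven by streptokinase promoter and grows in 40 µg/ml kanamycin; loss of luminescence reflects streptokinase promoter inhibition or plain growth inhibition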
TIM10 inh: growth inhibitors of TIM10 yeast strain; S. cerevisiae TIM10 strain growth, BacTiter-Glo luminescence, 24 h; AID 463195; inhibition, % at 10 µM; 330,000 tested, 1.4% active;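 active = inhibition of 40% or more at the single tested concentration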;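 also: wild-type TIM10 isogenic control strain grown at permissive 25 °C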
Calb FLC: affects C. albicans growth with fluconazole | C. albicans CaCi-2 (fluconazole-resistant clinical isolate) + fluconazole, Alamar Blue growth, 48 h | growth inhibition, % (test concentration not listed) | 300,000 tested, 0.57% active;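 active = growth inhibition above about 58% in most replicates, limit read from the data, passing the limit was not always enough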;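 also: all wells also contain fluconazole at 8 µg/ml as a sub-toxic cotreatment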
tim23-1 inh: tim23-1 yeast growth inhibition | 330,000 tested, 1.3% active | AID 463212 | S. cerevisiae tim23-1 growth, BacTiter-Glo luminescence, 24 h | inhibition, % at 20 µM;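 active = growth inhibition of the mutant yeast at or above 50%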;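 also: temperature-sensitive mutant grown at 25 °C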
tim10 confirm: confirmation of TIM10 yeast growth inhibitors; S. cerevisiae tim10 strain growth, BacTiter-Glo luminescence, 24 h; shares compounds with TIM10 inh; 4,600 tested, 63% active; AID 463215; inhibition, % at 10 µM;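 active = inhibition of yeast growth at or above a set limit in either of two replicates at 10 µM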; also: this counterscreen used the strain with wild-type TIM10
A number is an active result; i = inactive; ? = inconclusive; nt = no result shown.

SMILES	tim10-1 inh	PfHsp90 set2	SKKanGAS inh	TIM10 inh	Calb FLC	tim23-1 inh	tim10 confirm
CCn1c(C)cc(/C=C2/SC(=S)NC2=O)c1C	i	i	i	44.4	i	i	i
Cc1c(Cl)cccc1NC(=S)NCCC(C)C	i	i	i	49	i	i	34
COc1ccc(-c2cc(-c3ccc(OC)cc3)[nH]n2)cc1	i	i	i	i	i	i	nt
COC(=O)c1sc(NC(=O)CN2CCN(c3cccc(Cl)c3)CC2)c(C(=O)OC)c1C	nt	i	nt	nt	nt	nt	nt
CC(C)(C)NC(=O)C(c1cccs1)N(CC1CCCO1)C(=O)c1ccc(-c2ccccc2)[nH]1 (stereo not drawn)	i	i	i	41.7	i	i	i
COc1ccc(Cl)cc1NC(=O)CN1CCN(Cc2ccccc2)CC1	i	i	i	i	i	i	nt
CCN(CC)C(=O)c1csc(Nc2ccc(C)cc2)n1	i	nt	nt	i	i	i	nt
Oc1cc(OCc2ccccc2)ccc1-c1[nH]ncc1-c1ccccc1	i	105.0	73.1	49.9	i	i	45.9
CC1CN(Cc2ccccc2)c2nc3c(c(=O)n(C)c(=O)n3C)n2C1 (stereo not drawn)	i	i	i	i	i	i	nt
O=C(Nc1cccc(F)c1)c1cc(S(=O)(=O)NCCC2=CCCCC2)ccc1F	i	i	i	41.9	i	i	i
COC(=O)c1ccc(C)c(NC(=O)c2ccc(Cn3cc([N+](=O)[O-])cn3)o2)c1	i	i	i	i	i	i	nt
CC(OC(=O)CN1C(=O)NC2(CCCC2)C1=O)C(=O)Nc1cccc(Cl)c1 (stereo not drawn)	i	i	i	i	i	i	nt
Cc1noc(C)c1COc1ccc(C(=O)OCC(=O)N2CC3(C)CC2CC(C)(C)C3)cc1 (stereo not drawn)	i	i	nt	43.6	nt	i	31.1
CCC(=O)Nc1ccc2c(c1)C(=O)c1ccccc1C2=O	i	i	i	42.0	i	i	i
CCN(CC(=O)Nc1cc(OC)ccc1OC)Cc1nc2ccccc2c(=O)[nH]1	i	i	i	i	i	i	nt
CCCc1nc2sc3c(c2c(=O)n1NC(=O)c1ccco1)CC(C)(C)OC3	i	i	i	i	i	i	nt
C/C=C(/CCC1NCCc2c1[nH]c1ccccc21)[Si](C)(C)C (stereo not drawn)	nt	i	nt	nt	nt	nt	nt
CCOc1ccccc1N(CC(=O)NCCc1ccccc1)C(=O)CCC(=O)Nc1ccccn1	i	i	i	i	i	i	nt
S=C(NCC1CCCCC1)Nc1ccc(Oc2ccccc2)cc1	i	i	54.3	54.0	i	i	30.4
O=C(CCN1C(=O)/C(=C\c2ccccc2F)SC1=S)N1CCCCC1	i	i	i	42.2	i	i	i
COc1ccc(OC)c(/C=C/C(=O)OCC(=O)NCc2cccs2)c1	i	nt	nt	40.8	nt	i	i
COc1ccccc1NC(=O)CCn1c(=O)c2cccn2c2ccccc21	i	i	i	i	i	i	nt
COc1ccccc1-c1coc2cc(O)cc(O)c2c1=O	i	i	i	41.8	i	i	i
O=C(O)C(Cc1ccccc1[N+](=O)[O-])N1C(=O)c2ccccc2C1=O (stereo not drawn)	nt	i	nt	nt	nt	nt	nt
O=S(=O)(c1ccc(-c2csc(-c3cccnc3)n2)cc1)N1CCCCC1	i	nt	i	48	i	i	i
SMILES	tim10-1 inh	PfHsp90 set2	SKKanGAS inh	TIM10 inh	Calb FLC	tim23-1 inh	tim10 confirm
COC(=O)C1=NN(C(=O)c2cccc(Br)c2)C(O)(c2ccc(Cl)cc2)C1 (stereo not drawn)	i	i	86.0	45.1	i	i	i
COc1ccc(N2C(=S)N=C(Nc3cccc(C)c3)C23CCCCC3)cc1	i	i	i	i	?	i	nt
CCOC(=O)[C@@H]1[C@H]2COc3ccccc3[C@@H]2N2C(=O)N(c3cccc(F)c3)C(=O)[C@@]12C	i	i	nt	i	nt	i	nt
Cc1ccc(NC(=O)CNc2ccccc2N2CCCC2=O)cc1S(=O)(=O)N1CCCCC1	i	nt	nt	i	nt	i	nt
C=CCNS(=O)(=O)NC(=O)C1=C(N2CCCC2)COC1=O	i	i	nt	i	nt	i	nt
CCSc1nnc(NC(=O)c2ccc(Br)s2)s1	i	i	i	i	i	i	nt
Cc1ccc(C(=O)Nc2scc(-c3ccccc3)c2C(=O)O)o1	i	nt	i	i	i	i	nt
COc1ccc(C(=O)N/C(=C/c2ccc(Cl)cc2)C(=O)NCc2ccncc2)cc1	i	i	i	95.9	i	i	i
COC(=O)c1ccc(NC(=S)NC2CCc3ccccc32)cc1 (stereo not drawn)	i	i	i	47	i	i	31
O=c1oc2c3c4c(cc2c2c1CCC2)OCCN4CCC3	i	i	nt	41.3	nt	i	i
N#C/C(=C\c1cccnc1)c1nc2ccccc2[nH]1	i	nt	i	75.2	i	i	i
CN(C)S(=O)(=O)c1cccc(COC(=O)CN2C(=O)NC3(CCCC3)C2=O)c1	i	i	i	i	i	i	nt
Cc1ccc2ccc(C3C(=O)c4ccccc4C3=O)nc2c1	i	i	i	61.3	i	i	66.5
Cc1cccc(NC(=O)CNC(=O)CSc2nnc(C(F)(F)F)n2C)c1C	i	nt	nt	i	nt	i	nt
CN(C)c1ccc(/C=C/C(=O)c2ccc3c(c2)OCCO3)cc1[N+](=O)[O-]	i	i	i	43.2	?	i	i
COc1ccccc1CNC(=O)CCNC(=O)c1ccco1	i	nt	nt	i	nt	i	nt
CSc1cccc(CN2CCN(CCC(C)C)C(CCO)C2)c1 (stereo not drawn)	i	i	i	i	i	i	nt
N#CC1(NC(=O)CSc2nnc3n2CCCCC3)CCCCC1	i	i	nt	80.9	nt	i	i
O=C(COc1ccc(-c2nnc(N3CCCCC3)c3ccccc23)cc1)N1CCCCC1	i	i	i	42.3	i	i	i
O=C(N/N=C/c1ccccc1OCc1ccccc1)c1cccnc1	i	i	i	40.3	i	i	i
C=CCN1C(=O)c2ccc(C(=O)N3CCN(S(=O)(=O)c4cccc(Cl)c4)CC3)cc2C1=O	i	nt	i	i	i	i	nt
CCNC(=S)Nc1cc2oc3ccccc3c2cc1OC	i	i	i	i	i	i	nt
COc1ccc(N2C(=O)/C(=C\c3ccco3)N=C2SCC(=O)N(C(C)C)C(C)C)cc1Cl	i	i	i	40.8	i	i	i
Cc1ccc(NC(=O)COC(=O)CCC2CCCC2)cc1S(=O)(=O)N1CCOCC1	i	i	nt	i	nt	i	nt
NS(=O)(=O)c1ccc(CNC(=O)/C=C/c2cccc([N+](=O)[O-])c2)cc1	i	i	i	i	i	i	nt
COc1ccccc1C(=O)NCCC(=O)NNC(=O)c1ccccc1O	i	i	i	96.5	i	i	i
Cc1ccc(-n2c(C)cc(/C([O-])=C(/C(=S)Nc3ccc(F)c(Cl)c3)[n+]3ccccc3)c2C)cc1	i	nt	i	41.1	110.1	i	i
COc1ccc(N2C(=O)CC(N(C)CCc3ccc(OC)c(OC)c3)C2=O)cc1 (stereo not drawn)	i	i	i	i	i	i	nt
CCn1cc(CN2CCc3c([nH]c4ccccc34)C2c2cccc(OC)c2OC)c(C)n1 (stereo not drawn)	i	i	i	i	i	i	nt
